Most compounds without a hit are left out; they make up all but 5.1% or so of the library.
PNC assembly inh = perinucleolar compartment assembly inhibition; PC3M PTB-GFP, PNC prevalence imaging, 16 h; hits give low values; activity change (PNC), negative = inhibition, % at 10 µM; 140,000 compounds, 3.1% hits;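 active means readout at or below -70, meaning at least 70% loss of cells showing the perinucleolar compartment, a nuclear body marking cancer cells; inconclusive means readout between -30 and a set limit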;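 further: plate controls were DMSO wells for no effect and camptothecin positive control wells for full effect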
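Compounds are pinned in duplicate onto adhered PC3M cells stably expressing GFP-tagged PTB and incubated 16 h at 37 C. Cells are then fixed, nuclei stained with Hoechst, and PNC-positive cells counted.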
Tau ThT inhib = blocks human tau fibril formation measured by thioflavin T; P10636; recombinant tau K18 P301L, heparin-induced fibrillization, ThT fluorescence; Potency, µM (series often up to 57.4 µM), for inactives: top-dose activity, negative = inhibition, actives largely listed as inhibitors; 270,000 compounds, 2.1% hits; further: potency means the concentration at half of the fitted maximal effect; nearly all actives have a fitted effect of over 55% in size
Target sequence (P10636 561-689 P618L limits assumed): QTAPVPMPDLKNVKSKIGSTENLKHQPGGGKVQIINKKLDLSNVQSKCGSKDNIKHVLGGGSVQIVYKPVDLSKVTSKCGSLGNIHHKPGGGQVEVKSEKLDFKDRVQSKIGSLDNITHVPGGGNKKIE
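Fibril formation assay: tau K18 P301L at 15 uM with trace Alexa 594 label, heparin inducer 20 uM, pH 7 sodium acetate buffer, 37 C for 6 hr; endpoint ThT signal.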
Tau FP inhib = blocks human tau fibril formation measured by polarization; K18 P301L tau heparin fibrillization, Alexa594 FP, 6 h; Potency, µM (series often up to 57.7 µM), without a hit: top-dose activity, negative = inhibition, hits mostly inhibitors; 280,000 compounds, 0.39% hits; AID 1468; further: potency means the concentration at half of the fitted maximal effect; nearly all actives have a fitted effect of over 55% in size
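Recombinant K18 P301L […], labeled with Alexa 594 at 0.24 uM over 15 uM unlabeled; heparin inducer 20 uM final; 37 C, 6 hr; FP endpoint.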
Tau fluor cs = counter-screen for tau fibril formation inhibitors; Potency, µM (series often up to 57.7 µM), without a hit: at the top dose activity change, negative = decrease; AID 1463; tau K18 P301L Alexa594 fluorescence, heparin fibrillization; 280,000 compounds, 0.93% hits; further: potency means the concentration at half of the fitted maximal effect; nearly all actives have a fitted effect of over 55% in size
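Human tau K18 P301L (15 uM unlabeled, 0.24 uM Alexa 594-labeled) in 100 mM sodium acetate pH 7 with 20 uM heparin, 6 hr at 37 C. ThT 30 uM added, 1 hr ambient; Alexa 594 FP and total fluorescence read at 555/632 nm.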
NPSR antagonist = antagonists of human neuropeptide S receptor cAMP signaling | CHO-NPSR cells, cAMP TR-FRET, antagonist mode | Potency, µM (doses to about 38.3 µM), for the others: top-dose activity change, negative = inhibition, usual class: inhibitors | 220,000 compounds, 1% hits | AID 1461; further: potency means the concentration at half of the fitted maximal effect; nearly all actives have a fitted effect of over 50% in size
Target sequence (Q6W5P4 whole entry, looked up): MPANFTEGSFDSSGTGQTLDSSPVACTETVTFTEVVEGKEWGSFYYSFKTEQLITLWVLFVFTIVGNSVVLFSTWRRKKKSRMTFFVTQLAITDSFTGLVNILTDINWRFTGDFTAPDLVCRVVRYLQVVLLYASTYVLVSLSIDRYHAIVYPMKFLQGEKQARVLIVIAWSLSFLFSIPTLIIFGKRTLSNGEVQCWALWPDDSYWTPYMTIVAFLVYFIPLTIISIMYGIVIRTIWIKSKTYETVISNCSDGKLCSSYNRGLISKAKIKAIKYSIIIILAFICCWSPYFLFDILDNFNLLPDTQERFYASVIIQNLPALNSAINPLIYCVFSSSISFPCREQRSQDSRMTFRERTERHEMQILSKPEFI
KDM4E inh = JMJD2E (human) inhibition. Potency, µM (doses to about 57.1 µM), inactives show at the top dose activity change, negative = inhibition, actives largely listed as inhibitors. 230,000 compounds, 1.6% hits. AID 2147. JMJD2E catalytic domain, FDH-coupled NADH fluorescence (FDH is formaldehyde dehydrogenase);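 further: potency means the concentration at half of the fitted maximal effect; 0% = wells with enzyme and -100% = buffer wells without enzyme; nearly all actives have a fitted effect of over 50% in size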
* = called active by the depositor; [ ] = remark or other dose. Unless noted, the call rests on the fitted dose curve; in most records, active means well fitted curve in the direction sought with a large enough effect; inconclusive means small, poorly fitted or top-dose-only effect, or another doubt; inactive means no such curve, though single readings can be large; an effect the other way counts as inactive or inconclusive. Unless noted, on the % scale 0 is the no-effect control and ±100 the full control effect.

Screening N#CC1=C(N)OC2=C(CC/C2=C\c2ccccc2Cl)C1c1ccccc1Cl (stereo unspecified) returned PNC assembly inh 8, Tau ThT inhib inconclusive, Tau FP inhib 2%, Tau fluor cs -13%, NPSR antagonist inconclusive and KDM4E inh inconclusive.
For O=C(Oc1c(CN2CCOCC2)cc(Cl)c2cccnc12)c1ccccc1F the results were Tau ThT inhib -25%, Tau FP inhib 0%, Tau fluor cs -16%, NPSR antagonist 7.9µM* and KDM4E inh 32µM*.
Screening Cc1ccc(OC(=O)Nc2ccccc2)cc1 returned Tau ThT inhib -3%, Tau FP inhib 3%, Tau fluor cs 2%, NPSR antagonist 7% and KDM4E inh 6%.
Cc1cc(NC(=O)CSc2nc3ccccc3c(=O)n2C2CCCC2)no1 was read as PNC assembly inh -83*, Tau ThT inhib -6%, Tau FP inhib -4%, Tau fluor cs -23%, NPSR antagonist 16%[46.1 µM] and KDM4E inh 17%.
Screening Cc1cc(Nc2ccccc2C(=O)O)nc2nc3ccccc3c(=O)n12 returned PNC assembly inh -90*, Tau ThT inhib -1%, Tau FP inhib 4%, Tau fluor cs 3%, NPSR antagonist -9%[46.1 µM] and KDM4E inh 3%.
For COCCCNS(=O)(=O)c1cc(-c2onc(C)c2C)ccc1OC the results were Tau ThT inhib -5%, Tau FP inhib -8% and Tau fluor cs -10%.
`CCN(CC)S(=O)(=O)c1ccc(N/N=C(\C)c2ccc(OC)cc2O)nc1` gave Tau ThT inhib inconclusive, Tau FP inhib inconclusive, Tau fluor cs inconclusive, NPSR antagonist -35% and KDM4E inh 32µM*.
CCOc1ccccc1NC1=CC(=O)CC(c2ccccc2)C1 (stereo unspecified) was read as PNC assembly inh 77, Tau ThT inhib 0%, Tau FP inhib -3%, Tau fluor cs 3%, NPSR antagonist 1.3µM* and KDM4E inh -7%.
`COc1ccc(S(=O)(=O)NCC(c2ccco2)S(=O)(=O)c2cccs2)cc1C` (stereo unspecified) gave Tau ThT inhib -7%, Tau FP inhib -8% and Tau fluor cs -17%.
`CCOc1ccc(NC(=O)c2oc3ccccc3c2NC(=O)C(C)(C)C)cc1` gave Tau ThT inhib -9%, Tau FP inhib -15% and Tau fluor cs inconclusive.
Screening O=C(N/N=C/c1cn(-c2ccccc2)nc1-c1cc2ccccc2o1)c1c[nH]c2ccccc12 returned Tau ThT inhib 3%, Tau FP inhib 14µM*, Tau fluor cs inconclusive, NPSR antagonist -33% and KDM4E inh 5%.
`CC(C)(C)c1ccc(C(=O)NCC(c2cccs2)S(=O)(=O)c2ccc(F)cc2)cc1` (stereo unspecified) gave Tau ThT inhib -14%, Tau FP inhib inconclusive and Tau fluor cs -19%.
O=C(NC1CCCCC1)C(c1ccc2ncccc2c1)N(Cc1ccc2c(c1)OCO2)C(=O)c1ccc2c(c1)OCCO2 (stereo unspecified) was read as PNC assembly inh -25, Tau ThT inhib -5%, Tau FP inhib 2%, Tau fluor cs 1%, NPSR antagonist -8% and KDM4E inh -7%.
For CCc1nc(-c2cc(S(=O)(=O)N3CCN(c4ccc(F)cc4)CC3)ccc2OC)no1 the results were Tau ThT inhib -10%, Tau FP inhib 9% and Tau fluor cs -19%.
Screening CC(=O)N1CC[n+]2c(-c3ccc(Cl)cc3)csc21 returned PNC assembly inh -26, Tau ThT inhib 28µM*, Tau FP inhib inconclusive, Tau fluor cs -25%, NPSR antagonist 8% and KDM4E inh -8%.
`CCN(CC)S(=O)(=O)c1ccc(NC(=O)CN(c2ccccc2)S(=O)(=O)N(C)C)cc1` gave Tau ThT inhib -4%, Tau FP inhib inconclusive and Tau fluor cs inconclusive.
O=C(COC(=O)c1cc(S(=O)(=O)N2CCc3ccccc3C2)ccc1Cl)NCc1ccco1 was read as PNC assembly inh -28, Tau ThT inhib 32µM*, Tau FP inhib inconclusive, Tau fluor cs inconclusive, NPSR antagonist -7%[46.1 µM] and KDM4E inh -3%.
CC(C)(C)c1cc(-c2csc(Nc3ccccc3)[n+]2Cc2ccc(C(=O)O)cc2)cc(C(C)(C)C)c1O was read as Tau ThT inhib inconclusive, Tau FP inhib -5%, Tau fluor cs inconclusive, NPSR antagonist 13µM* and KDM4E inh 4%.
`CCCC1=NN2C(=N)/C(=C\c3cc(C)n(Cc4ccccc4)c3C)C(=O)N=C2S1` gave Tau ThT inhib -18%, Tau FP inhib 4%, Tau fluor cs -13%, NPSR antagonist 36% and KDM4E inh inconclusive.
